ERb coact inh: blocks coactivator binding to human estrogen receptor beta; 86,000 compounds, 1.3% hits; TR-FRET ER-beta LBD / SRC1-Cy5 peptide binding; receptor agonist-loaded with 1 µM estradiol; Q92731; AID 633; inhibition, % at 25.6 µM;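 active = compounds whose percent inhibition of the receptor-coactivator binding signal exceeds about 50% in the single-dose screen, limit read from the data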;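 note: 0% = receptor plus peptide wells without compound and 100% = peptide-only wells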
Candida biofilm: kills Candida albicans biofilms | C. albicans biofilm + clotrimazole, Alamar Blue | inhibition, % at 6 µM | 85,000 compounds, 0.14% hits | AID 834;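 active = inhibition above 20%; inactive = inhibition below 20%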;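 note: preformed 24 hr biofilms exposed to compound for 48 hr; 0% = biofilm without compound and 100% = blank killed by clotrimazole plus chlorhexidine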
ERa SRC1 inh: ER-alpha (human) coactivator binding inhibition. inhibition, % at 25.6 µM. TR-FRET ER-alpha LBD / SRC-1 peptide, estradiol-bound. P03372. 86,000 compounds, 1.7% hits. AID 629; in the data active = inhibition above about 50%;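 note: 0% = receptor plus peptide control and 100% = peptide only without receptor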
Target sequence (P03372 whole entry, looked up, the tested form may be a part): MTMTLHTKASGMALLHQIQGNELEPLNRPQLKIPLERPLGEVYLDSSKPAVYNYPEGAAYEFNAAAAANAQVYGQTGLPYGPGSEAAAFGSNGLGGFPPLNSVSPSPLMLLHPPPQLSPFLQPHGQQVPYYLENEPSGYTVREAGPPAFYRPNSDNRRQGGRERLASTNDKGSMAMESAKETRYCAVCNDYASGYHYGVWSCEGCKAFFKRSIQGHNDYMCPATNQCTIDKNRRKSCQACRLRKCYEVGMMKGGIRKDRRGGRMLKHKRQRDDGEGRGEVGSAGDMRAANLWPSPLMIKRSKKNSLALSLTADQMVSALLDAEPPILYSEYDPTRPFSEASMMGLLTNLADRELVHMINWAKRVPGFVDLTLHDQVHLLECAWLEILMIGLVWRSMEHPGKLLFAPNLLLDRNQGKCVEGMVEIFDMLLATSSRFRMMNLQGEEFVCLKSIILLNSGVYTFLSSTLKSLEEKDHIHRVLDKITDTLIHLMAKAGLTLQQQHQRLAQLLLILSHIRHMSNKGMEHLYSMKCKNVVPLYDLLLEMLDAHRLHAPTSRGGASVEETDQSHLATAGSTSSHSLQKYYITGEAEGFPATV
E-sel TNF inh: TNF alpha driven E-selectin expression inhibition; HUVEC TNFa-induced E-selectin immunofluorescence, high content; AID 1246; 120,000 compounds, 0.71% hits; inhibition, % at 2 µM;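 active = inhibition above the batch mean plus 3 SD, and confirmed as a hit on visual image review, cut at about 43% in these data; inconclusive = passes the inhibition cutoff but fails visual image review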;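 note: 0% = TNF-stimulated DMSO wells and 100% = unstimulated control wells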
ERa coact pot: enhances coactivator binding to human estrogen receptor alpha. coactivator binding (% of control), % at 25.6 µM. TR-FRET ERalpha-LBD/SRC-Cy5 coactivator binding, 2 h; 100 = basal binding, no effect. 86,000 compounds, 1.3% hits; in the data active = activity above about 200%;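 note: binding measured in presence of low estradiol as agonist stimulus; 0% = peptide alone without receptor and 100% = receptor with peptide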
cytoskel mod: alters cytoskeleton assembly in HUVEC cells | HUVEC TNFa F-actin phalloidin imaging, high content | inhibition, % at 2 µM | 91,000 compounds, 0.18% hits | AID 836;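 active = inhibition above the batch mean plus 3 SD and confirmed as a hit by visual image inspection, cut at about 30% in these data, passing the limit was not always enough; inconclusive = above the inhibition threshold but rejected on visual inspection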
* = called active by the depositor; ? = inconclusive; / = no result shown; [ ] = another dose, or the depositor's remark. Rows were chosen to be rich in hits. Some 2.9% of all compounds tested hit in one or more screens of this group.

SMILES	ERb coact inh	Candida biofilm	ERa SRC1 inh	E-sel TNF inh	ERa coact pot	cytoskel mod
COc1ccc(-n2c(=S)[nH]c3cc(C(=O)NCc4ccco4)ccc3c2=O)cc1OC	-2	5	-5	67*	103	36
O=C(CSc1nc(-c2ccccc2)nc2ccccc12)Nc1nccs1	/	/	/	-10	/	7
COc1cc(OC)cc(-c2nc(-c3ccccc3OC)no2)c1	-5	5	-2	-2	488*[fluorescence artefact?]	4
COc1ccc(OCC(=O)Nc2ccccc2O)cc1	7	82*	4	13	96	4
CCN(CC)c1ccc2c(c1)oc(=O)c1c(Cl)cc(=O)oc12	-7	2	-6	-28	309*	6
O=C(N/N=C\c1ccc(CNS(=O)(=O)c2ccc(Cl)cc2)o1)C(=O)Nc1ccc(Oc2ccccc2)cc1	/	/	/	92*	/	/
CCCn1c(C)cc(=O)c2cc(NC(=O)c3cnccn3)ccc21	27	9	40	/	226*[fluorescence artefact?]	25
CC1C/C(=C/c2ccccn2)C(=O)/C(=C/c2ccccn2)C1 (stereo not given)	/	/	/	100*	/	/
CC(=O)OC1CC(C)(C)N(OC(=O)c2ccc(N)cc2)C(C)(C)C1	20	6	61*	6	54	2
CC1(C)Cc2c(sc(NC(=O)C3CC(Cl)=CCC3C(=O)O)c2C#N)CO1 (stereo not given)	/	/	/	13	/	/
O=C(CSc1cccc(C(F)(F)F)c1)NC(=O)NCc1ccco1	29	8	53*	7	76	/
CC(NC(=O)c1ccccc1NC(=O)c1ccco1)c1ccccc1 (stereo not given)	12	7	34	-3	241*[fluorescence artefact?]	0
O=C(Nc1cc(C(F)(F)F)ccc1N1CCCCC1)c1ccco1	2	4	-9	15	693*[fluorescence artefact?]	-4
COc1cccc(NC(=O)COC(=O)c2c(F)cccc2F)c1	/	/	/	7	/	/
CCc1nc2sc3c(c2c(=O)n1N)CCC3	-27	10	-31	/	98	-15
COc1ccc(CCn2c(SCC(=O)Nc3cc(C)on3)nc3ccccc3c2=O)cc1OC	6	1	5	/	164	-24
COc1ccc(CCn2c(SCC(=O)Nc3cc(C)on3)nc3ccsc3c2=O)cc1OC	1	10	-3	/	314*	-2
COc1ccccc1N1CCN(C(=O)c2ccc(Br)s2)CC1	3	5	-11	80*	117	/
COc1cc(/C=C2/C(=N)N3C=CSC3=NC2=O)ccc1OCCCOc1c(C)cccc1C	43	8	90*[fluorescence artefact?]	10	120	-4
O=C(NC1C2CC3CC(C2)CC1C3)C1CC1 (stereo not given)	-6	/	-3	14	107	-36
Cn1c(=O)c2c(ncn2CC(N)=O)n(C)c1=O	-1	5	1	47	124	-44
CCOc1ccc2nc(SCC(=O)NC(=O)NCc3ccco3)[nH]c2c1	56*[fluorescence artefact?]	-3	38	-10	74	14
COCCN(C(=O)c1csnn1)C(C(=O)NC(C)(C)C)c1cccc(OC)c1 (stereo not given)	5	10	-11	-13	118	10
Cc1cc(SCC(=O)NC(=O)NCc2ccco2)nc2c(C)cccc12	50	5	65*	-4	60	/
CCOC(=O)N1CCN(C(=O)CSc2nc3c(cnn3-c3ccc(C)cc3)c(=O)[nH]2)CC1	-7	-3	-5	/	112	/
SMILES	ERb coact inh	Candida biofilm	ERa SRC1 inh	E-sel TNF inh	ERa coact pot	cytoskel mod
COC(=O)c1cc(COc2ccc3c(c2)oc(=O)c2ccccc23)c(C)o1	23	5	30	7	230*	0
CCOc1ccccc1N1CSC2=C(C#N)C(c3c(OC)ccc4ccccc34)CC(=O)N2C1 (stereo not given)	17	-3	-2	/	376*	4
CCn1c(SCC(=O)Nc2nnc(C)s2)nc2c(c1=O)SC(C)C2 (stereo not given)	-5	4	-4	-38	102	/
O=C1Nc2ccccc2C12OCCS2 (stereo not given)	54*	6	-5	/	96	/
O=C(Nc1ccccc1-c1nc2ccccc2o1)c1ccc2c(c1)OCCO2	28	-1	50	-14	217*[fluorescence artefact?]	-28
O=C(c1cccn2c(=O)c3cc(Br)ccc3nc12)N1CCN(c2ccccn2)CC1	7	6	10	19	109	/
CCn1cc(C(=O)N2CCn3c(nc4ccccc43)C2)c(=O)c2ccc(C)nc21	0	12	-2	/	101	-10
C=CCn1c(SCC(=O)NC)nc2sc3c(c2c1=O)CCC3	/	/	/	80*	/	1
NC(N)=Nc1nc(-c2ccccc2)c2cc(F)ccc2n1	/	/	/	-6	/	/
CCN(CC)S(=O)(=O)c1cccc(-c2nc3n(n2)Cc2ccccc2-3)c1	11	9	4	/	161	10
NC(=O)c1ccsc1NC(=O)Cc1ccc([N+](=O)[O-])cc1	/	/	/	15	/	/
COc1ccc(OC)c(N2C(=O)[C@@H]3C(c4ccccc4Cl)=NO[C@@H]3C2=O)c1	79*	-4	79*	4	23	9
COc1cc(/C=C2/C(=N)N3C=CSC3=NC2=O)ccc1OCCCOc1ccccc1C	72*[fluorescence artefact?]	1	71*	7	68	39
COc1ccc(CC(=O)NCCC(C)C)cc1S(=O)(=O)N1CCOCC1	/	/	/	17	/	/
COc1cccc(/C=C/C(=O)Nc2ccc3c(c2)OCCO3)c1OC	/	/	/	-40	/	/
CC(NC(=O)CCSc1nc(-c2ccc3c(c2)OCO3)cc(C(F)(F)F)n1)c1ccccc1 (stereo not given)	46	16	90*	-10	57	-19
Cc1nc2ccccc2n1CCC(=O)O	-3	6	-6	3	82	/
Cc1cc2n(c1)CCn1c(C)ccc1-2	52*	5	91*[fluorescence artefact?]	-8	9	13
Cc1cccc(N2CCN(C(=O)c3cc4c(=O)n(C)c5ccccc5c4n3C)CC2)c1C	28	17	14	17	312*	4
COC(=O)c1ccc(-n2nnnc2SCC(=O)Nc2ccccc2OC)cc1	25	4	58*[fluorescence artefact?]	19	170	-10
COc1ccc(CONS(=O)(=O)c2ccc(NC(C)=O)cc2)cc1Cl	/	/	/	-2	/	9
Cc1sc2nc3c4ccccc4c(NCc4ccco4)nn3c(=O)c2c1C	32	/	56*[fluorescence artefact?]	/	82	1
COc1cc(CNC2CCCC2)cc(Cl)c1OCc1ccccc1F	/	/	/	9	/	-12
CC1CCN(CC(=O)NCc2ccco2)CC1	/	/	/	5	/	/
CCCN1CCN(CCCNC(=O)Cn2nc(-c3ccccc3)ccc2=O)CC1	4	-1	7	-6	110	29
CCC(=O)Oc1c(-c2ccccc2)c2nc3ccccc3nc2c2ccccc12	47	1	39	0	221*[fluorescence artefact?]	-10

Screens as filed in PubChem.
